From PubChem BioAssay (NCATS)
Records with an inconclusive call do not appear. Activity calls are given as the source filed them. Unless noted, calls follow the shape of the dose curve; as a rule, active = well fitted curve in the direction sought with a large enough effect; inconclusive = small, poorly fitted or top-dose-only effect, or another doubt; inactive = no such curve, though single readings can be large; an effect the other way counts as inactive or inconclusive.

Legend:
[1] = biological target: Peptidyl-prolyl cis-trans isomerase NIMA-interacting 1 (Homo sapiens) (UniProt Q13526); test: qHTS Validation Assay to Find Inhibitors of Pin1 (AID 504536; active = well fitted inhibition curve with a large enough effect in the polarisation, with a control signal flat, not every such curve was filed as active; the % refers to the polarisation; also: potency is read from the fitted curve at half-maximal effect)
Peptidyl-prolyl cis-trans isomerase NIMA-interacting 1 (Homo sapiens), sequence (Q13526 whole entry, looked up): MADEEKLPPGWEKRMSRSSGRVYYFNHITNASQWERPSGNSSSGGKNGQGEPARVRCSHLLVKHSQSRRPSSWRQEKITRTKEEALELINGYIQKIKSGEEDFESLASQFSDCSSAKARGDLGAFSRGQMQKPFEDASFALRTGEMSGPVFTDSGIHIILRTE
Outline: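 Fluorescence polarization competition: compounds (titration) displace HiFluor-488-labeled Pin1-1b peptide from Pin1 (0.3 uM final) in pH 7.5 HEPES buffer with DTT, 10 min at room temperature; %Activity normalized to no-enzyme wells, curves fitted.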

[2] = biological target: Phosphoglycerate kinase, glycosomal (Trypanosoma brucei brucei) (UniProt P07378); test: qHTS Validation Assay to Find Inhibitors of Phosphoglycerate Kinase (AID 504547)
Phosphoglycerate kinase, glycosomal (Trypanosoma brucei brucei), sequence (P07378 whole entry, looked up): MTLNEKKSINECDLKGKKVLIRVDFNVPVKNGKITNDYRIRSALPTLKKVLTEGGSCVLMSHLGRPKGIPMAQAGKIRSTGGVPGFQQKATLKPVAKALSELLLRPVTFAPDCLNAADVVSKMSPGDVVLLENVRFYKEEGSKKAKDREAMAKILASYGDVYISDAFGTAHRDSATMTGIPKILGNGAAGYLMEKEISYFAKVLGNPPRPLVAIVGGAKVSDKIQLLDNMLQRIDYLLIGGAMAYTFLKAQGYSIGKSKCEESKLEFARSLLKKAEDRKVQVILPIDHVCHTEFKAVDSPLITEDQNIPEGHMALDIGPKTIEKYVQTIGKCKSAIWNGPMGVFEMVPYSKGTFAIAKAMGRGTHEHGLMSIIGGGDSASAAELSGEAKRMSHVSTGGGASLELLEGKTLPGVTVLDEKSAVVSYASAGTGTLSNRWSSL
Outline: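 Inhibition of the enzyme is judged by a Kinase-Glo Plus luminescent signal following a one-hour incubation at room temperature. Because 1,3-BPG is unstable, it is made in situ by GAPDH at 100nM final; no-PGK wells define the baseline.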

[3] = biological target: phosphoglycerate mutase (Leishmania major) (UniProt Q4Q090); test: qHTS Validation Assay to Find Inhibitors of Phosphoglycerate Mutase (AID 504548); details: Potency: inhibition qHTS; also: series mostly up to about 58 µM
phosphoglycerate mutase (Leishmania major), sequence (Q4Q090 1-553): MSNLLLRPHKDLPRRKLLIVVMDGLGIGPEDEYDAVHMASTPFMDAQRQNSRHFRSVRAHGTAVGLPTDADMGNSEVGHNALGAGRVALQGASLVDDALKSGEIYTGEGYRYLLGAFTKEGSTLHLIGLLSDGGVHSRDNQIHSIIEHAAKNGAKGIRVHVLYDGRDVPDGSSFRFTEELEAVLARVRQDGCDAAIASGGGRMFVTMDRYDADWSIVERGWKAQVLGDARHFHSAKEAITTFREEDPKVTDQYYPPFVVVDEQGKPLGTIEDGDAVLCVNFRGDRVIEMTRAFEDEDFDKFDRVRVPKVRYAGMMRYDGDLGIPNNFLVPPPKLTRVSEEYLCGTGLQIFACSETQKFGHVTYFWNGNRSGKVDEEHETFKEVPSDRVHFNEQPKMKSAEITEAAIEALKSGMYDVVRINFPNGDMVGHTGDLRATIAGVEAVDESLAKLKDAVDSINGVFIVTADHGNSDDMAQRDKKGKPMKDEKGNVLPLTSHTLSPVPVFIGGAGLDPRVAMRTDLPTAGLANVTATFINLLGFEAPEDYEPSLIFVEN
Outline: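 Lm PGAM at 1.25 nM final with substrate in 100 mM TEA pH 7.6, 5 mM MgCl2, 0.01% Tween-20; 45 min at room temperature. Kinase-GloPlus added, 10 min, end-point luminescence read.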

[4] = biological target: Ubiquitin carboxyl-terminal hydrolase 1 (Homo sapiens) (UniProt O94782); test: Inhibitors of USP1/UAF1: Pilot qHTS (AID 504865); also: nearly all actives have a fitted effect of over 35% in size; also: potency is read from the fitted curve at half-maximal effect
Ubiquitin carboxyl-terminal hydrolase 1 (Homo sapiens), sequence (O94782 whole entry, looked up): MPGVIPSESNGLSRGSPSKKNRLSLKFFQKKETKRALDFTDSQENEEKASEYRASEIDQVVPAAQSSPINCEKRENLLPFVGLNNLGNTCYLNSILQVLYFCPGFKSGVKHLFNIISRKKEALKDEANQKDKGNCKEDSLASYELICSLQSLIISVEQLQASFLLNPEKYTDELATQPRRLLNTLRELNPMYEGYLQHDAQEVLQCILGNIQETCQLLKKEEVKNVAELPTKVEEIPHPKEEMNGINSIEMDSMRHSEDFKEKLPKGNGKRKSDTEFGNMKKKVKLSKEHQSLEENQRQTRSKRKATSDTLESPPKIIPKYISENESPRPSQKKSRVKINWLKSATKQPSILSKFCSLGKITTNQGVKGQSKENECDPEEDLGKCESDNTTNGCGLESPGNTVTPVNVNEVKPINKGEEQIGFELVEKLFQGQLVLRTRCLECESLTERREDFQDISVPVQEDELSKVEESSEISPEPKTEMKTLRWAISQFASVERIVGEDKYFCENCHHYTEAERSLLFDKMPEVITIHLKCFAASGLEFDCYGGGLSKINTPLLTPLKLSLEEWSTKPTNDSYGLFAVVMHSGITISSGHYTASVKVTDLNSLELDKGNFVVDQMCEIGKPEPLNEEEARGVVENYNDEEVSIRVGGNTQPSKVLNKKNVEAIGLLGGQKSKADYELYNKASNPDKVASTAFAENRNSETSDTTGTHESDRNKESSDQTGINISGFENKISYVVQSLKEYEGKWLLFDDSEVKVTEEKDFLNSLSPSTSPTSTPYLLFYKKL
Outline: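 USP1/UAF1 complex (1nM) preincubated with compound 15 min at room temperature, then Ub-Rho substrate (150nM final) added. Fluorescence read kinetically at 480/540 nm, 6 reads every 60 seconds. Buffer: 50mM HEPES pH 7.8, 0.5mM EDTA, 0.1 mg/ml BSA, 1mM TCEP, 0.01% Tween-20.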

[5] = qHTS for Inhibitors of ATXN expression: Validation of Cytotoxic Assay (AID 588349)
Outline: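 HEK293 cells treated with titrated compound for 72 hr at 37 degrees C; viability read as intracellular ATP by CellTiter Glo luminescence.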

[6] = qHTS for Inhibitors of ATXN expression: Validation (AID 588378); also: nearly all actives have a fitted effect of over 75% in size; also: potency is read from the fitted curve at half-maximal effect
Outline: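 Luminescence from an ATXN2-FFLuc reporter in HEK293 cells served as read-out after 24 h compound treatment at 37 degrees C; CellTiter-Fluor fluorescence was recorded first to assess viability.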

[7] = biological target: DNA dC->dU-editing enzyme APOBEC-3G (Homo sapiens) (UniProt Q9HC16); test: qHTS for inhibitors of Vif-A3G interactions: Validation (AID 588379)
DNA dC->dU-editing enzyme APOBEC-3G (Homo sapiens), sequence (Q9HC16 whole entry, looked up): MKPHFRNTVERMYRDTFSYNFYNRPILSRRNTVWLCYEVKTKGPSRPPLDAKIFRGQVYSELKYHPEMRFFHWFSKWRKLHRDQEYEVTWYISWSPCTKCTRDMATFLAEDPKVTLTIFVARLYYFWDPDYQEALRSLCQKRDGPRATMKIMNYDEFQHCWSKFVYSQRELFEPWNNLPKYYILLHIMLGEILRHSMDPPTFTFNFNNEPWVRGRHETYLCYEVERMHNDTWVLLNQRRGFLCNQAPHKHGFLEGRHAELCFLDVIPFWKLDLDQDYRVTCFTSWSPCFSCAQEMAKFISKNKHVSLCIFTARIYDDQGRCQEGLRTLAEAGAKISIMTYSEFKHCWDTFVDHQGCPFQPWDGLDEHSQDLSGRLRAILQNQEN
Outline: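 HeLa cells stably expressing Vif and A3G-eYFP, 700 cells/well, incubated overnight at 37 deg C, then exposed to compound overnight at 37 deg C. Inhibition of Vif-mediated degradation read as increased yellow fluorescence (Ex 488/Em 500-530) by laser-scanning cytometry.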

Measured: Potency

CO/S(=N\S(=O)(=O)c1ccc(Cl)cc1)c1ccc([N+](=O)[O-])cc1 (centres undefined)
active: [4] 31.6 µM
not listed: [7]
inactive: all other assays above

Clc1ccc(N2CCN(Cc3cc4ccccn4n3)CC2)cc1
not listed: [7]
inactive: all other assays above

Nc1nc(SCc2ccc([N+](=O)[O-])cc2)c2ncn([C@@H]3O[C@H](CO)[C@@H](O)[C@H]3O)c2n1
not listed: [7]
inactive: all other assays above

CC(N)C(=O)OC(C)(C)Cc1ccc(Cl)cc1 (centres undefined)
not listed: [7]
inactive: all other assays above

O=C(c1ccc(Cl)cc1)N1CCN(c2ccc([N+](=O)[O-])c3ncccc23)CC1
not listed: [7]
inactive: all other assays above

NC[C@H]1O[C@@H](n2cnc3c(N)ncnc32)[C@H](O)[C@@H]1O
not listed: [7]
inactive: all other assays above

Nc1nc(Nc2ccccc2)nc2c1ncn2[C@@H]1O[C@H](CO)[C@@H](O)[C@H]1O
not listed: [7]
inactive: all other assays above

Nc1ncnc2c1ncn2[C@@H]1O[C@H](COP(=O)(O)OP(=O)(O)OP(=O)(O)OP(=O)(O)OC[C@@H]2O[C@H](n3cnc4c(N)ncnc43)[C@@H](O)[C@H]2O)[C@@H](O)[C@H]1O
not listed: [7]
inactive: all other assays above

CNC(=O)[C@H]1O[C@@H](n2cnc3c(NCc4cccc(I)c4)ncnc32)[C@H](O)[C@@H]1O
not listed: [7]
inactive: all other assays above

CN(C)CCCO[C@@H]1[C@H]2OC(C)(C)O[C@H]2O[C@@H]1[C@H](O)CO
not listed: [7]
inactive: all other assays above

O=C1NC(=O)/C(=C/c2ccc(-c3ccc(F)cc3O)o2)S1
active: [4] 44.7 µM
not listed: [7]
inactive: all other assays above

NS(=O)(=O)C#Cc1ccccc1
inactive: [1] | [2] | [3] | [4]

Nc1nc(Cl)nc2c1ncn2[C@@H]1O[C@H](CO)[C@@H](O)[C@H]1O
not listed: [6] | [7]
inactive: all other assays above

Cc1cc(NC2CCCCC2)nc(-n2nc(C)cc2C)n1
not listed: [7]
inactive: all other assays above

CNC(=O)[C@H]1O[C@@H](n2cnc3c(NCc4ccc(N)cc4)ncnc32)[C@H](O)[C@@H]1O
not listed: [7]
inactive: all other assays above

C#C[C@]1(O)CC[C@H]2[C@@H]3CCC4=Cc5oncc5CC4(C)[C@H]3CCC21C (some centres undefined)
not listed: [4] | [7]
inactive: all other assays above

O=[N+]([O-])c1ccc2c(c1)S(=O)(=O)C=C2
inactive: [1] | [2] | [3]
active: [6] 6.31 µM

COC1=C(OC)C(=O)c2ccccc2C1=O
active: [4] 17.8 µM
inactive: [2] | [3]

COc1cc(SC)ccc1C(=O)N1CCC(Cc2ccccc2)CC1
inactive: [1] | [2] | [3] | [5]

Oc1cc2c(cc1O)CN(C(=S)NCCc1ccc(Cl)cc1)CCC2
not listed: [4]
inactive: all other assays above

CCCC1(C)C(C#N)(C#N)C1(C#N)C#N
active: [4] 10 µM
inactive: [1] | [2]

O=P(O)(O)C(Cl)(Cl)P(=O)(O)O
inactive: [2] | [3] | [5] | [6]
active: [1] 26.9 µM

O=C1/C(=C/c2ccsc2)CC/C1=C\c1cccs1
not listed: [3] | [7]
inactive: all other assays above

CN1C2CC(OC(=O)[C@H](CO)c3ccccc3)CC1C1OC12 (some centres undefined)
not listed: [4] | [7]
inactive: all other assays above

C[N+]1(C)CCC(OC(=O)C(c2ccccc2)c2ccccc2)CC1
inactive: all assays above

O=[N+]([O-])c1ccc(CSc2ncnc3c2ncn3[C@@H]2O[C@H](CO)[C@@H](O)[C@H]2O)cc1
not listed: [7]
inactive: all other assays above

O=C(/C=C/c1ccc(O)cc1)c1ccc(O)cc1O
active: [4] 79.4 µM
inactive: [1] | [2] | [6]

Cc1nc2sccn2c(=O)c1CCN1CCC(=C(c2ccccc2)c2ccc(F)cc2)CC1
not listed: [4] | [5]
inactive: all other assays above
